Out of some 420,000 compounds screened, about 64,000 (15%) were called active. Not shown: some 27% with an inconclusive outcome. Calls come from the whole dose curve; as a rule, active = well fitted inhibition curve with a large enough effect; inconclusive = small, poorly fitted or top-dose-only effect; inactive = flat fitted curve, though single readings scatter. A selection follows. Entries that show only a call come without a potency.
Assay: qHTS for Inhibitors of human tyrosyl-DNA phosphodiesterase 1 (TDP1): qHTS in cells in absence of CPT; note: nearly all actives have a fitted effect of over 55% in size
Conditions: DT40 Tdp1-/- hTDP1 cells, no CPT, ATP luminescence, 48 h; activity change, negative = growth inhibition: at 46.2 µM (top of the series)
Outline: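 Compound effects on proliferation are scored in DT40 Tdp1-/-;hTDP1 cells in the absence of CPT. ATP levels (CellTiter-Glo luminescence) are recorded after a ≥48 hr, 37 °C incubation.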
Potency is the fitted concentration of half-maximal effect.

Structure (SMILES)	Potency
CCOC(=O)Cn1c(=O)oc2cc(S(=O)(=O)NCC3CCCO3)ccc21 (stereo not given)	inactive
CC(C)c1cc(C(=O)O)n[nH]1	inactive
CCc1c(O)nc(SCC(=O)N2CCCCC2)n(-c2ccccc2C)c1=O	inactive
COc1ccc(NS(=O)(=O)c2cc(NC(=O)c3ccc(S(=O)(=O)N(C)C)cc3)ccc2N2CCOCC2)cc1	inactive
O=C(NCc1ccccc1)C1c2ccccc2OCC(=O)N1C1CC1 (stereo not given)	inactive
O=C1/C(=C\c2cccnc2)CN(Cc2ccccc2)C/C1=C\c1cccnc1	1.64 µM (active)
N=c1c2c3c(sc2ncn1N)CCCCC3	inactive
COc1ccc(C2C(C(C)=O)=C(O)C(=O)N2CCc2c[nH]c3ccccc23)cc1 (stereo not given)	inactive
COc1ccnc(Oc2ccccc2)n1	inactive
O=C(N/N=C/c1ccc([N+](=O)[O-])o1)c1cn(-c2ccccc2)nc1-c1ccc(F)cc1	5.8 µM (active)
COc1cccc(C(=O)c2cc3ccc(O)cc3oc2=O)c1	inactive
CCOC(=O)N1CCC(N2Cc3cccc(C(=O)Nc4ccc(S(=O)(=O)N(CC)CC)cc4)c3C2=O)CC1	inactive
O=c1c2ccccc2nc2n1C(CSc1ccc(Cl)cc1)CN2 (stereo not given)	inactive
CC(C)C(NC(=O)c1cccc(S(=O)(=O)N2CCOCC2)c1)C(=O)NCCc1ccccn1 (stereo not given)	inactive
O=C(COC(=O)c1ccccn1)NNC(=O)c1ccc([N+](=O)[O-])cc1	inactive
CCn1c(SC(C)C(=O)Nc2ccc(N3CCOCC3)cc2)nnc1-c1ccco1 (stereo not given)	inactive
CN(CC(=O)Nc1ccccc1Cl)C(=O)c1ccccc1SCC(=O)N1CCCC1	inactive
O=C(Nc1nnc(CCOCCOCCc2nnc(NC(=O)c3ccco3)s2)s1)c1ccco1	inactive
Cc1cccc(S(=O)(=O)N(C)C[C@H]2OCc3cnnn3CCCC(=O)N([C@@H](C)CO)C[C@H]2C)c1	inactive
Cc1cccc(N2CCN(c3ccc(C(N)=O)cc3[N+](=O)[O-])CC2)c1C	inactive
CCOc1ccc(NC(=O)c2cccc3c2C(=O)N(CC2CCCO2)C3)cc1 (stereo not given)	inactive
Cn1c(-c2ccc(F)cc2)cnc1SCC(=O)NNC(=O)Cc1ccccc1	inactive
COC(=O)c1ccc(COc2ccc(C#N)cc2)o1	inactive
CN(c1ccccn1)c1ncnc2[nH]ncc12	inactive
CC(=O)Nc1ccccc1Sc1ccc2c3c(cccc13)C(=O)N(c1ccc(C)cc1)C2=O	16.4 µM (active)
O=C1c2ccccc2NC(c2ccccc2O)N1NS(=O)(=O)c1ccccc1 (stereo not given)	inactive
CCCC(=O)N1CCC1(C)C(=O)NCc1ccc(C(C)C)cc1 (stereo not given)	inactive

Structure (SMILES)	Potency
O=C(C1CCCN(S(=O)(=O)c2cccc3nonc23)C1)N1CCN(c2ccccc2F)CC1 (stereo not given)	18.4 µM (active)
CC(NC(=O)COc1ccc(-c2ccccc2)cc1)C1CCCO1 (stereo not given)	11.6 µM (active)
C/C(=N\OC(=O)c1ccccc1)c1c(C)nc2cc(C)ccn12	inactive
CCCCC12CN3CC(C)(CN(C1)C3c1ccc(O)c(OC)c1)C2=O (stereo not given)	inactive
CC(C)NC(=O)C(=O)NCCN1CCN(S(=O)(=O)c2ccc(Cl)cc2)CC1	inactive
O=C(O)C1CCCN(CCC=C(c2ccccc2)c2ccccc2)C1 (stereo not given)	inactive
Cc1ccc(C)c(S(=O)(=O)c2nnn3c2nc(N2CCOCC2)c2sccc23)c1	23.1 µM (active)
Cc1cccc(C(=O)Nc2ccccc2-c2nnn(CC(=O)Nc3ccc4c(c3)OCCO4)n2)c1	inactive
Cn1c(=O)[nH]c(=O)c2c1nc(NCCCn1ccnc1)n2Cc1cccc(Br)c1	inactive
CCOc1cc(-c2cc(-c3ccc(NC(C)=O)cc3)nc(N)c2C#N)ccc1O	20.6 µM (active)
CS(=O)(=O)N1CCN(c2ccc(C(=O)NC3C4CC5CC(C4)CC3C5)cc2[N+](=O)[O-])CC1 (stereo not given)	23.1 µM (active)
CCCNC(=O)c1cc(C2CCCCN2S(=O)(=O)c2cn(C)cn2)on1 (stereo not given)	inactive
CCn1c(CNC(=O)c2ccccc2)nnc1SCC(=O)N1CCN(c2ccccc2)CC1	inactive
O=C(O)CCn1cc(/C=C/C(=O)c2ccc(Cl)cc2)c(-c2cccc(Br)c2)n1	23.1 µM (active)
O=C(Nc1cccc(S(=O)(=O)N2CCCCC2)c1)c1ccc2c(c1)OCO2	16.4 µM (active)
Nc1ncnc(Nc2cccc(Cl)c2Cl)n1	inactive
COc1cc(OC)cc(C(=O)Nc2ccc(S(=O)(=O)Nc3cc(C)on3)cc2)c1	inactive
Nc1nonc1-n1nnc(C(=O)N/N=C/c2c[nH]c3ccccc23)c1-c1ccccc1	inactive
CCC(C(=O)Nc1cccc(-c2nc3cccnc3s2)c1C)c1ccccc1 (stereo not given)	20.6 µM (active)
N/C(=N\OC(=O)CC1CCCCC1)c1ccccc1	inactive
CC1(C(=O)NS(=O)(=O)c2cccc(F)c2)CCN1C(=O)c1cccc2ccccc12 (stereo not given)	inactive
CCN(CC)CCNC(=O)c1cc(S(C)(=O)=O)ccc1OC	inactive
CC(=O)Oc1ccc(C(C)=O)c2c1OCCO2	inactive
Fc1ccc(/C=N/n2c(COc3ccccc3)n[nH]c2=S)cc1	inactive
CC(C)Oc1ccc(CN2CCC2(C)C(=O)NCc2ccc(C(F)(F)F)cc2)cc1 (stereo not given)	14.6 µM (active)
COc1ccc2oc(=O)cc(-c3cc4ccccc4o3)c2c1	inactive
COc1ccc(NC(=O)CSc2nnnn2-c2cccc(OC)c2)cc1	inactive

Structure (SMILES)	Potency
CC1CC(C)CN(c2oc(-c3ccc(OCc4ccc(Cl)cc4)cc3)nc2C#N)C1 (stereo not given)	inactive
CC/C(=N/Nc1ccccc1)c1cnnc(SC)n1	inactive
CCCCOc1ccc(NC(=O)c2cc3c(n(-c4ccc(Cl)cc4)c2=O)CCCC3=O)cc1	inactive
Cc1ccc(Cl)cc1NC(=O)Cc1ccc(-n2c(C)nc3cccnc32)cc1	23.1 µM (active)
O=C(NCCN=C1NS(=O)(=O)c2ccccc21)c1ccc(S(=O)(=O)N2CCOCC2)cc1	inactive
O=C(NCc1ccco1)C1CCCN(S(=O)(=O)c2cnc[nH]2)C1 (stereo not given)	inactive
O=c1oc2ccc(C#CC3(O)CCCCC3)cc2cc1-n1cc(-c2ccsc2)nn1	inactive
O=C(O)C1CCN(S(=O)(=O)N2CCOCC2)CC1	inactive
O=C(CCCn1c(=O)c2sccc2n(CC(=O)NCC2CCCO2)c1=O)NCc1ccco1 (stereo not given)	inactive
CC(C)c1ccc(NC(=O)c2cc(S(=O)(=O)N3CCc4ccccc4C3)ccc2F)cc1	inactive
Cn1sc(NC(=O)c2ccccc2)nc1=O	inactive
O=C(NCc1ccncc1)C1CCN(C(=O)c2cccc(Cl)c2)CC1	inactive
CN(C(=O)c1cccc(NC(=O)Cc2ccc(NC(=O)C3CCCN(C(=O)C4CCCC4)C3)cc2)c1)C1CCC1 (stereo not given)	20.6 µM (active)
Cc1noc(C)c1C(=O)Nc1ccccn1	inactive
CN1CCN(S(=O)(=O)c2ccc(NC(=O)C3CCCO3)cc2)CC1 (stereo not given)	inactive
Cc1cccc(C(=O)OCC(=O)Nc2sc3c(c2C#N)CCC3)c1	inactive
C=CCn1c(C)cc(C2=NNC(=NCC)SC2)c1C	20.6 µM (active)
CC(=O)C1(C)N(O)C(C)(C)C(c2cccs2)=[N+]1[O-] (stereo not given)	inactive
CCCNc1c(N)c(=O)c1=O	inactive
N#CCCn1cnc2ccccc21	inactive
O=C1NC(CC(=O)N2CCC(n3c(C4CCC4)nc4cccnc43)CC2)c2ccccc21 (stereo not given)	inactive
CS(=O)(=O)c1ccc(C(=O)NNC(=O)c2cccs2)cc1	inactive
O=C(NCCO)c1cccc(-c2cccc3nccn23)c1	inactive
CCOc1cccc(NC(=O)CC#N)c1	inactive
CC1(c2cccc([N+](=O)[O-])c2)CC(C)(C)N(C(=O)c2ccccc2)c2ccccc21 (stereo not given)	18.4 µM (active)
COc1cc(C2C(C#N)=C(N)Oc3n[nH]c(-c4ccccn4)c32)cc(OC)c1OC (stereo not given)	inactive
CC1(C(=O)OCC(=O)Nc2ncc(Cl)cc2Cl)CC1(Cl)Cl (stereo not given)	inactive

Structure (SMILES)	Potency
CCN(CC)C(=O)C1=C(C)N(Cc2ccc(F)cc2)C(=O)C(CC(=O)NC2CCCC2)C1 (stereo not given)	inactive
Cc1cc(Br)ccc1NC(=O)C1CCCO1 (stereo not given)	inactive
Cc1nnc(CN(C)Cc2cn[nH]c2-c2ccc(-c3ccccc3)cc2)o1	inactive
Cc1cc(NS(=O)(=O)c2ccc(NC(=O)c3ccccc3C)cc2)nc(C)n1	inactive
CC(=O)N=c1ncn(CC(COC(C)=O)OC(C)=O)c2nc[nH]c12 (stereo not given)	inactive
Fc1cccc(Cc2noc(CN3CCN(c4cnccn4)CC3)n2)c1	inactive
COc1ccc(CNC(=O)C2CC(c3ccc(C(F)(F)F)cc3)=NO2)cc1 (stereo not given)	11.6 µM (active)
O=C(CN1C(=O)NC2(CCCC2)C1=O)Nc1ccc(F)c(F)c1F	inactive
Cc1nc2c(-c3ccc(F)cc3)c(C)nn2c(C)c1CCC(=O)N1CCN(c2ccccn2)CC1	inactive
CCOc1ccc(C(=O)Nc2c3c(nn2-c2ccccc2)CS(=O)(=O)C3)cc1	inactive
Cc1cnc(C(=O)Oc2cccc(Cl)c2Cl)cn1	inactive
Cc1nn(CC(=O)NCC2CCCO2)c(=O)c2cc3ccccc3n12 (stereo not given)	inactive
CCn1c(-c2ccoc2C)n[nH]c1=S	inactive
CN(O)C(=S)c1ccccc1	0.164 µM (active)
Cc1cccc([C@@H]2[C@@H]3C(=O)N(Cc4ccccc4)C(=O)[C@@H]3[C@]3(Cc4ccc(Cl)cc4)C(=O)N(c4cccc(Cl)c4)C(=O)N23)c1	inactive
CC1Cc2cc(/C(O)=C3\C(=O)C(=O)N(CCN4CCOCC4)C3c3ccccc3F)ccc2O1 (stereo not given)	inactive
Cc1cc(NC(=O)CCC(=O)N(c2cccc(F)c2)C(C(=O)NC2CCCC2)c2ccncc2)no1 (stereo not given)	inactive
CC(=O)Nc1cccc(-c2nc3ccccc3s2)c1C	inactive
Cc1cccn2c(CNCC(C)Oc3cccnc3)c(C(=O)N3CCOCC3)nc12 (stereo not given)	inactive
COc1c(Cl)cc(C(=O)Nc2ccc(Cl)cn2)cc1Cl	inactive
O=C1OC(C(=O)Nc2cccc(Br)c2)Cc2ccccc21 (stereo not given)	inactive
COc1ccc(NS(=O)(=O)c2ccc(C)c(C(=O)N(C)Cc3ccc(OC)cc3OC)c2)cc1	18.4 µM (active)
C=CCNc1nc(N)c([N+](=O)[O-])c(NC2CCCCC2)n1	inactive
O=C(O)CC(Cc1ccccc1)C(=O)Nc1ccc([N+](=O)[O-])cc1 (stereo not given)	inactive
